Measurements reported in the supplement of paper PMC6555819.

These sequences were tested on VDR:RXRa (NR concentration 270 nM, RXRa partner concentration 90 nM) (assay: PBM binding z-score (relative to random genomic background probes); higher = stronger binding; sequences stand for … in GC…GCGATTGACAGCGTAGAATGAAGG).
Procedure: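 Protein-binding microarray (Agilent 4x180K custom design, double-stranded 60-nt probes: 5' GC cap, 34-nt variable region, 24-nt constant primer region; full probe sequence given). Purified or IVT nuclear receptor:RXRα heterodimers (3:1 NR:RXRα, mostly 270:90 nM) or homodimers were incubated for 1 h in PBS with 2% milk and no ligand, then detected with Alexa488 antibodies. Fluorescence from o1-orientation probes (~5 replicates averaged) was converted to z-scores against 500 random hg19 background probes. Variable regions are seed direct-repeat (DR0–DR5) sites, all their single-nucleotide variants and half-site ablations.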

Sequence | PBM binding z-score
GCTGCAAGGTCAGGTTGGTCAGCTAACGGGTACG | 2.81
CTCGATAGGTCGTGCTCAGGTGAGTATACCAAAC | 0.637
ATCGCTAGGTAACCAAGTTCAGTGAATGCCGAAC | 3.74
AGAATAAGGTTAAGATCAGGGAAACAGAATACAT | 1.14
GCATATAGGTAATACACGGTGAAAGTCCGATTGT | -0.0227
ATATATAGGTTAGCTGGGGTCATTCAGACTAGGC | 6.61
TAGCCTAGGTCATGGGCCACTATACCACGCGAAC | 2.22
GCGTCTGGGGCATCAGCAGGTTACCATAACTTAA | -0.165
AGAATGAGGTTAAGATCAGGGATACAGAATACAT | 1.47
CGAGCTAGGTCAGAACAGGACAGTGAAGGATGAT | 0.446
AGAATGAGGTTATACGTAGATCATGGAAGAAAGT | 1.72
AGAATGAGGTTACCAAAGATCAAGGAAACGCTTG | 1.81
ACAGACAGGTGATGAATGTAACTCAGGCTATCAT | -0.0862
CCAACTGGGCCATCAGGTCATTGATATCAACGTT | 1.98
TCATATAGGTAAATTCTAGGTGAAAGTCCGATCT | 1.14
CGAACTAGGTCAAGCACAGTGAATCTCCGCACGC | 1.43
TCGAGTAGGTTACCAATGGGGCATTCATCTTTCT | 0.117
CGTCCAAGGTAAAGGTCAGTGAAAGAGACTCGAA | 2.43
TAGCCTAGGTCATTGGGACAGTATAGTACGCATC | 2.35
CCTAGGAGGCCAATCTGGGTCACTCAAGGCTTGA | 1.21

Sequence | PBM binding z-score
ACAGACAGGTGAGTGAGGGTAACTCAGCTGGACG | 2
CCTCGGAGGATAGAAGGTCAGAGCTGTCCGCTTT | 0.755
GCCATTAGTTGAAAGGGCAACCGAATGATTCTCG | 0.274
TACCCTAGGTCAGATCGGGCCAGTATACGCTATA | 1.17
TTTTGTAGATCAAGCAGGTTAAGAAAGCCTGAGT | 0.649
GCTATTATTTGAAAGGGCAACCGAATGATTCTCG | 0.646
CCTGCTGGGTCATGGTCAGCTAATCTACAGTATG | 1.28
AGAACGAGGGCACGCTGACTTGATAGCAGAGTAG | 1.02
CCTACTGGGCCATAAAGGTCATTGATGCCGATAA | 4.93
TTTTGTAGATCAAAGGTTAAGAAAGCCGAAGCCT | 1.41
CGTCCAAGGTCAGAGAGGCCAGTGAATGCCGAGT | 5.4
CCTAGCAGGCCAATCTGGGTCAGTCAAGGCTTGA | -0.258
TCTTGTAGATCAACAGGAGGTTTAGAAAGATCGA | 0.171
CTTGCTAGGTCAATGGTCAGCTAAAGCAGCTCGC | 0.921
ACTCGGAGGAAAAAGGTCAGAGCTACGCCAGTGA | 2.07
GCGACTGGGGCATAAGCAGGTTACCATAACTTAA | -0.0344
TCCTGTAGATCAATAGAGGTTAAGAAAGTGCGCT | 1.67
CGAACGAGTGCATGAGTTGATAGCAAATGCCGAT | 1.58
CGTCCCAGGTCAGCAGGTCAGTGAAAGCGACGTG | 2.54
GATACAGGGTCAAGCCCAGAGTACGCGTATTGAT | 4.5
